This note sets out measurements from PubChem BioAssay AID1479144 (National Center for Advancing Translational Sciences (NCATS), 2020).

Inconclusive results are not listed. Calls of active or inactive are those of the source. The call rests on the fitted dose curve.

The nature of the test: Confirmatory qHTS for Vero E6 cytotoxicity: counterscreen for inhibitors of SARS-S pseudo-typed particle cell entry. As to conditions: cell viability; series mostly up to 57.1 µM; activity change, negative = cytotoxicity: at the top concentration. Background: qHTS replaces the single test concentration by a dilution series.
Take `Cc1c(N)nc(C(CC(N)=O)NCC(N)C(N)=O)nc1C(=O)NC(C(=O)NC(C)C(O)C(C)C(=O)NC(C(=O)NCCc1nc(-c2nc(C(=O)NCCCN[C@@H](C)c3ccccc3)cs2)cs1)C(C)O)C(O[C@@H]1O[C@@H](CO)[C@@H](O)[C@H](O)[C@@H]1O[C@H]1O[C@H](CO)[C@@H](O)[C@H](OC(N)=O)[C@@H]1O)c1cnc[nH]1` (stereo partly drawn): the “activity change, negative = cytotoxicity” value was 0% (inactive).

Consider `C[C@H]1[C@H](OC(=O)CCC(=O)O)O[C@@H]2O[C@@]3(C)CC[C@H]4[C@H](C)CC[C@@H]1[C@@]24OO3`, for which the “activity change, negative = cytotoxicity” value is -12.5% (inactive).

Turning to `N=C(N)c1ccc(OCCCCCOc2ccc(C(=N)N)cc2)cc1`, the Potency was 21.5 µM (active).

Consider `Cc1nnc(C(=O)NC(C)(C)c2nc(C(=O)NCc3ccc(F)cc3)c(O)c(=O)n2C)o1`, for which the “activity change, negative = cytotoxicity” value is 3.68% (inactive).

As to `CC(=O)OCC1=C(C(=O)O)N2C(=O)[C@@H](NC(=O)Cc3cccs3)[C@H]2SC1`, the “activity change, negative = cytotoxicity” value is 4.91% (inactive).

Take `CC(C)C[C@H](NC(=O)[C@H](CCc1ccccc1)NC(=O)CN1CCOCC1)C(=O)N[C@@H](Cc1ccccc1)C(=O)N[C@@H](CC(C)C)C(=O)[C@@]1(C)CO1`: the Potency was 0.681 µM (active).

As to `O=c1[nH]c(=O)n([C@H]2C[C@H](O)[C@@H](CO)O2)cc1C(F)(F)F`, the “activity change, negative = cytotoxicity” value is -5.43% (inactive).

For the compound `CC[C@@]1(O)C(=O)OCc2c1cc1n(c2=O)Cc2c-1nc1ccccc1c2/C=N/OC(C)(C)C`, the Potency is 17.1 µM (active).

In the case of `CCCCCCCCCCCCCC[n+]1ccc(C)cc1`, the Potency was 4.29 µM (active).

With `CCCCCCCCCCCC[n+]1ccc2ccccc2c1`, the Potency is 3.83 µM (active).

For the compound `CC[C@@]1(O)C(=O)OCc2c1cc1n(c2=O)Cc2cc3c([N+](=O)[O-])cccc3nc2-1`, the Potency was 3.93 µM (active).

With `COc1cc(NS(C)(=O)=O)ccc1Nc1c2ccccc2nc2ccccc12`, the Potency is 12.1 µM (active).

Regarding `O=C(Nc1ccc([N+](=O)[O-])cc1Cl)c1cc(Cl)ccc1O`, the Potency was 0.857 µM (active).

For `COc1cc(N)c(Cl)cc1C(=O)NC1CCN(CCCOc2ccc(F)cc2)CC1OC` (stereo not drawn), the “activity change, negative = cytotoxicity” value is 4.05% (inactive).

As for `CC(C)(C)NC(=O)[C@H]1CC[C@H]2[C@@H]3CC[C@H]4NC(=O)C=C[C@]4(C)[C@H]3CC[C@]12C`, the “activity change, negative = cytotoxicity” value is 0.628% (inactive).

Consider `C[n+]1c2cc(N)ccc2cc2ccc(N)cc21` (tested in a mixture with another compound), for which the Potency was 10.8 µM (active).

Take `COc1cc([C@@H]2c3cc4c(cc3C(O[C@@H]3O[C@@H]5CO[C@@H](c6cccs6)OC5[C@H](O)[C@H]3O)C3COC(=O)[C@@H]32)OCO4)cc(OC)c1O` (stereo partly drawn): the Potency is 24.1 µM (active).

Consider `COc1cc2c(cc1Cc1cccc(Cl)c1F)c(=O)c(C(=O)O)cn2[C@H](CO)C(C)C`, for which the “activity change, negative = cytotoxicity” value is 0% (inactive).

As to `CC[C@H](C)C(=O)O[C@H]1C[C@@H](C)C=C2C=C[C@H](C)[C@H](CC[C@@H]3C[C@@H](O)CC(=O)O3)[C@H]21`, the Potency was 9.61 µM (active).

Turning to `C=CC(=O)Nc1cc(Nc2nccc(-c3cn(C)c4ccccc34)n2)c(OC)cc1N(C)CCN(C)C`, the Potency is 13.6 µM (active).

With `CN(C)CCOC(c1ccccc1)c1ccc(Br)cc1` (stereo not drawn), the “activity change, negative = cytotoxicity” value is -3.96% (inactive).

`CC(C)OC(=O)[C@H](C)N[P@](=O)(CO[C@H](C)Cn1cnc2c(N)ncnc21)Oc1ccccc1`: the “activity change, negative = cytotoxicity” value was 0% (inactive).

For the compound `Cc1nn(C)c2c1C(c1ccccc1F)=NCC(=O)N2C`, the “activity change, negative = cytotoxicity” value is 0% (inactive).

As for `COc1cc2nccc(Oc3ccc(NC(=O)NC4CC4)c(Cl)c3)c2cc1C(N)=O`, the “activity change, negative = cytotoxicity” value is 3.84% (inactive).

Consider `CNCCCC12CCC(c3ccccc31)c1ccccc12`, for which the “activity change, negative = cytotoxicity” value is -14.6% (inactive).

Turning to `Nc1ccn([C@@H]2O[C@H](CO)[C@@H](O)C2(F)F)c(=O)n1`, the “activity change, negative = cytotoxicity” value is 0% (inactive).

Turning to `COc1ccc(Cc2nccc3cc(OC)c(OC)cc23)cc1OC`, the “activity change, negative = cytotoxicity” value was -9.35% (inactive).

Regarding `CC(C)(C)NCC(O)COc1ccccc1C1CCCC1` (stereo not drawn), the “activity change, negative = cytotoxicity” value is -11.2% (inactive).

On to `CCCCCCNC(=O)n1cc(F)c(=O)[nH]c1=O`, for which the “activity change, negative = cytotoxicity” value is 0% (inactive).

On to `C/C=C(/C)C(=O)O[C@H]1C(C)=CC23C(=O)C(C=C(CO)[C@@H](O)[C@]12O)[C@H]1[C@@H](C[C@H]3C)C1(C)C` (stereo partly drawn), for which the “activity change, negative = cytotoxicity” value is 3.6% (inactive).

For the compound `N#CC(c1ccc(Cl)cc1)c1c(Cl)cc(-n2ncc(=O)[nH]c2=O)cc1Cl` (stereo not drawn), the Potency was 24.1 µM (active).

On to `C=CC1(C)CC(=O)C2(O)C(C)(O1)C(OC(C)=O)C(OC(=O)CCN(C)C)C1C(C)(C)CCC(O)C12C` (stereo not drawn), for which the “activity change, negative = cytotoxicity” value was -12.4% (inactive).

Regarding `CCN1CCN(Cc2ccc(Nc3ncc(F)c(-c4cc(F)c5nc(C)n(C(C)C)c5c4)n3)nc2)CC1`, the “activity change, negative = cytotoxicity” value is 0% (inactive).
